From PubChem
The list is not random: actives were taken first. Their share in the collection is about 2.1%.
CASP6 VEID inh: blocks human caspase-6 cleavage activity | inhibition, % at 12.5 µM | P55212 | purified caspase-6, Z-VEID-R110 cleavage fluorescence | 0.53% of 350,000 active;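 active = mean inhibition across replicates at least about 35%, with every replicate also reaching that limit, limit read from the data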;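 also: 0% = median of neutral control wells and 100% = no fluorescence left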
ARNT TACC3 PPI: disrupts binding between human ARNT and TACC3; Q9Y6A5; AlphaScreen His-ARNT PAS-B/GST-TACC3 binding, luminescence; TACC3 fragment carries E629A point mutation; inhibition, % at 9.99 µM; 0.66% of 390,000 active;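 active = mean inhibition of replicates at least 50% and at least half of replicates each reaching 50%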;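 also: 0% = complete ARNT plus TACC3 wells and 100% = ARNT alone without TACC3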
PfHsp90 set2: inhibits growth of yeast expressing Plasmodium falciparum Hsp90; S. cerevisiae expressing PfHsp90, BacTiter-Glo ATP, 48 h; yeast lacking PDR1 and PDR3 efflux regulators; inhibition, % at 9.4 µM; 0.32% of 310,000 active;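 active = every replicate shows inhibition above about 80%, whatever the replicate mean, limit read from the data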;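 also: 0% = DMSO neutral controls and 100% = 20 µM radicicol positive controls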
NSD2 HMT inh: blocks human histone methyltransferase NSD2; O96028; NSD2 peptide methylation, AlphaScreen, 120 min; inhibition, % at 12.5 µM; 0.54% of 310,000 active; in the data active = inhibition above about 50%
Target sequence (O96028 whole entry, looked up): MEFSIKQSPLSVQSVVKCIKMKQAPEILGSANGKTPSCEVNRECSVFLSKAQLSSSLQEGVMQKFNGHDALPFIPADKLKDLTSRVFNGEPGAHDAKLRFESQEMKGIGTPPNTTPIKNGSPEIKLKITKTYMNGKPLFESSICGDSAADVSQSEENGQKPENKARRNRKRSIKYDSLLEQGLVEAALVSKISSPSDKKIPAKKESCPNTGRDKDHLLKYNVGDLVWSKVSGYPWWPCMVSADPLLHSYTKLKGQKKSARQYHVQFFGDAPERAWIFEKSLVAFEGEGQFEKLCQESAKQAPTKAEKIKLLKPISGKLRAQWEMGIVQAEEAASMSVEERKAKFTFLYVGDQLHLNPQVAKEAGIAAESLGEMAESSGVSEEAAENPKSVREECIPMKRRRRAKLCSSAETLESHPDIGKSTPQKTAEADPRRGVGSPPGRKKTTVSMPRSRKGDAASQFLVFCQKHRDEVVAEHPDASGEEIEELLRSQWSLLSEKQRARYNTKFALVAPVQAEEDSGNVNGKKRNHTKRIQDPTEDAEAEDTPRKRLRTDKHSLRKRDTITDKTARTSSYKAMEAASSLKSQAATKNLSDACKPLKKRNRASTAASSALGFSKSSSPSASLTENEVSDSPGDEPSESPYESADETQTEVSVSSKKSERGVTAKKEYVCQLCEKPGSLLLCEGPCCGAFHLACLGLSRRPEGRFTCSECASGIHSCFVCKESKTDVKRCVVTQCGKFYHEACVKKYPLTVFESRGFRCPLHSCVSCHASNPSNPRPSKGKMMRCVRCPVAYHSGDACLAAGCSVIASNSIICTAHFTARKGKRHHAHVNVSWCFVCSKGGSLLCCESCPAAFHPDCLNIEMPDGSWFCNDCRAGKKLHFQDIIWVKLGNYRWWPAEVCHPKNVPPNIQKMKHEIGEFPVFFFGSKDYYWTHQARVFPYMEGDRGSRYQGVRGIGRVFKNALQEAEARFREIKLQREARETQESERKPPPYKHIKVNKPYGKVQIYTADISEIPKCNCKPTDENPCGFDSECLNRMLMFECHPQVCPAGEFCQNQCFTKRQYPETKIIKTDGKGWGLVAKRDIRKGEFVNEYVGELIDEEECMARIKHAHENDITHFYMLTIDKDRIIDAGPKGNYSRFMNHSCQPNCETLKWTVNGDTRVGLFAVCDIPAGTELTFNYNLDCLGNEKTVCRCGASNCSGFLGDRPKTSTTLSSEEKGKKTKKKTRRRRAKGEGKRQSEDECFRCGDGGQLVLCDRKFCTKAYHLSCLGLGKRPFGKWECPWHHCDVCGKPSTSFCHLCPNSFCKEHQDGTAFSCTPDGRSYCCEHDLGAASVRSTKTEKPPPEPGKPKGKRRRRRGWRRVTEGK
SIRT5 block: sirtuin-5 (human) deacylase inhibition; Purified SirT5, succinyl-peptide AMC, trypsin-coupled fluorescence; AID 652115; 1.1% of 330,000 active; inhibition, % at 15 µM; in the data active = inhibition above about 15%
The depositor's hits bear a star; x = no result shown; ! = not active in a repeat.

SMILES | CASP6 VEID inh | ARNT TACC3 PPI | PfHsp90 set2 | NSD2 HMT inh | SIRT5 block
COc1ccc(NC(=O)N2CC[C@@H]3[C@@H](CO)N(C)c4ccc(-c5ccccc5F)cc4[C@@H]32)cc1 | 2.6 | -7.7 | x | x | 4.6
COc1ccccc1N1CCN(Cc2ccc(OC)c(OC)c2OC)CC1 | x | 3.1 | 3.3 | -0.6 | x
COc1ccc(CC(=O)NC(C)c2nnc(SCCOc3ccc(OC)cc3)n2C)cc1 (stereo unspecified) | 4.7 | -2.7 | x | 0.2 | 29.3*
C[C@@H]1CN([C@H](C)CO)C(=O)c2cccc(NS(=O)(=O)c3ccccc3)c2O[C@@H]1CN(C)C(=O)Nc1ccc(C(F)(F)F)cc1 | -0.5 | 15.4 | x | x | 7.8
C[C@@H]1CN([C@@H](C)CO)C(=O)Cc2cc(NC(=O)Nc3ccc(C(F)(F)F)cc3)ccc2O[C@@H]1CN(C)S(C)(=O)=O | 4.3 | 2.7 | x | x | 0.8
CCOC(=O)c1cnc2ccc(OCC)cc2c1NCCCN1CCOCC1 | -51.3 | 2.4 | 20.2 | -2.0 | 26.7*
COc1ccc(/C=C2\SC(=S)N(NS(=O)(=O)c3ccc(C)cc3)C2=O)c(OC)c1 | 2.5 | -9.2 | -24.8 | 45.0 | 3.6
O=c1ccc2[n+]([O-])c3ccc(O)cc3oc-2c1 | 87.9* | 5.7 | 31.1 | 101.9* | 11.1
CCOC(=O)C1=CCN(S(=O)(=O)c2ccc(C)cc2)C1c1ccc(CC)cc1 (stereo unspecified) | 1.6 | x | x | x | 15.9*
O=C(O)C[C@H]1C[C@@H]2c3cc(NC(=O)NC4CCCC4)ccc3O[C@@H]2[C@H](CO)O1 | -3.4 | -5.2 | x | x | 8.9
Cc1[nH]c2ccccc2c1SCC(=O)O | x | 0.4 | -9.3 | 2.5 | x
C[C@@H]1CN([C@@H](C)CO)S(=O)(=O)c2ccc(C#CC3CC3)cc2O[C@H]1CN(C)Cc1cccc(F)c1 | 1.9 | 2.4 | x | x | -0.2
COc1ccccc1NS(=O)(=O)c1cc(C(=O)NC2CCN(Cc3ccccc3)CC2)ccc1C | 55.2* | x | x | 1.3 | -14.4
COc1ccc(S(=O)(=O)N(C)C[C@@H]2OCCCC[C@H](C)Oc3ccc(NS(=O)(=O)c4ccc(C)cc4)cc3C(=O)N([C@H](C)CO)C[C@H]2C)cc1 | -0.4 | -6.5 | x | x | 21.6*
N#Cc1c(SCC(=O)Nc2ccc(C(F)(F)F)cc2)sc2c(O)cc(=O)[nH]c12 | 40.6* | -18.4 | -18.0 | x | 2.4
O=C(NNC1=C(C(=O)C(F)(F)F)CCC1)c1ccc(Br)cc1 | -1.0 | -0.3 | 130.2* | 3.5 | -1.3
O=C(Nc1cccc(-c2ccccc2)c1)N1CCN(C(=O)Nc2cccc(-c3ccccc3)c2)CC1 | 38.7* | -2.9 | -37.2 | 0.7 | -3.0
CCOC(=O)c1cccc(NC(=O)/C=C/c2cccc([N+](=O)[O-])c2)c1 | x | 0.8 | 0.1 | -2.0 | x
COC(=O)[C@]12CCCCC=C1N(CCC1=CCCCC1)C(=O)[C@H](CC(=O)NCCc1ccccc1OC)C2 | 0.3 | x | x | x | 15.7*
CC(C)(C)OC(=O)N(CCc1ccccc1)Cc1ccc(OCc2cccc(NC(=O)C3CC3)c2)cc1 | -2.8 | 2.7 | -17.7 | x | 18.3*
CC(C)(C)c1ccc(C(=O)N/C(=C\c2ccco2)C(=O)O)cc1 | 14.9 | -11.4 | -41.2 | 3.7 | 4.0
O=Cc1ccc2ccc3cccnc3c2n1 | -1.1 | 66.9* | 6.4 | -1.5 | -1.0
CC(C)C#Cc1cnc2c(c1)C(=O)N([C@H](C)CO)C[C@H](C)[C@H](CN(C)Cc1cccc(F)c1)O2 | 1.8 | -4.2 | x | x | 0.5
C[C@@H]1CCCCO[C@H](CN(C)C(=O)Nc2ccc(F)cc2)[C@H](C)CN([C@@H](C)CO)C(=O)c2cc(NC(=O)Nc3ccc(C(F)(F)F)cc3)ccc2O1 | -0.3 | 4.3 | x | x | -2.4
O=C(OCC(=O)N1CCN(C(=O)c2ccco2)CC1)c1cc(-c2cccc(Br)c2)nc2ccccc12 | x | 1.3 | 100.4* | -0.7 | x
SMILES | CASP6 VEID inh | ARNT TACC3 PPI | PfHsp90 set2 | NSD2 HMT inh | SIRT5 block
O=Nc1c(O)[nH]c2ccc(Cl)c(Cl)c12 | 4.6 | 59.3* | -2.6 | 4.3 | 0.3
CCCN1C[C@@H](C)[C@@H](OC)CN(C)C(=O)c2cc(NS(C)(=O)=O)ccc2OC[C@@H]1C | x | -2.0 | x | x | x
O=C(NCC[C@H]1CC[C@H](NC(=O)C2CC2)[C@H](CO)O1)c1cc(Cl)cc(Cl)c1 | -2.4 | -16.6 | x | x | -4.6
C[C@H]1CN([C@@H](C)CO)C(=O)c2cc(C#CC3CCCCC3)cnc2O[C@@H]1CN(C)C(=O)C1CCCCC1 | -1.6 | -0.5 | x | x | -0.7
Cc1cccc(S(=O)(=O)N[C@H]2CC[C@H](CCn3cc(-c4ccccn4)nn3)O[C@@H]2CO)c1 | -0.3 | x | x | x | -1.9
Cc1cc(N2C(=O)C(O)=C(C(=O)c3cc4ccccc4o3)C2c2ccc(Br)cc2)no1 (stereo unspecified) | 47.6* | 5.6 | 5.1 | -3.5 | 25.1*
C[C@H](CO)N1C[C@H](C)[C@H](CN(C)C(=O)CC2CC2)Oc2cc(-c3ccncc3)ccc2S1(=O)=O | 2.4 | -4.8 | x | x | -0.3
COCc1nnc(NC(=O)c2ccc(S(=O)(=O)N3CCCC3)cc2)o1 | 0.1 | 49.4* | x | -2.0 | -1.1
Cc1ccc(S(=O)(=O)N2[C@@H](c3ccc(C(C)(C)C)cc3)C(C(=O)O)=CC[C@H]2c2cccs2)cc1 | 12.7 | 25.2 | -7.8 | x | 0.0
Nc1cccc([N+](=O)[O-])c1 | -1.2 | -11.8 | -3.1 | 1.5 | -1.1
COc1ccc(Cc2c(-c3ccco3)nc3ccc(Br)cn23)c(C)c1 | 6.8 | x | x | x | 2.9
c1nc(N2CCOCC2)c2c3c(sc2n1)CCCC3 | -0.5 | -2.0 | x | 1.3 | 35.8*
COc1ccc([Si](C)(C)[C@H]2[C@H](CCO)O[C@@]3(C(=O)N(Cc4ccc(NC(C)=O)cc4)c4ccccc43)[C@@H]2C)cc1 | 0.6 | 16.2 | x | x | 21.2*
O=C(C[C@H]1CC[C@H]2[C@@H](COC[C@H](O)CN2C(=O)Nc2ccc(Cl)c(Cl)c2)O1)NCc1ccc(Cl)c(Cl)c1 | 1.6 | 7.8 | x | x | 3.2
COc1ccc(C(C)(C)C)cc1NC(=O)Nc1ccc2c(c1)OCO2 | x | 7.4 | 85.8* | -0.4 | x
O=c1c2ccccc2nc(/C=C/c2cccnc2)n1CCc1ccccc1 | 5.9 | -5.6 | -1.9 | -2.1 | 2.8
CC1(C)CC(=O)c2c(-c3cccnc3)n[nH]c2C1 | 5.1 | 1.9 | x | -2.3 | 15.2*
O=C(C[C@@H]1C[C@@H]2c3cc(NC(=O)Nc4ccccc4)ccc3O[C@@H]2[C@@H](CO)O1)NCc1cccc(F)c1 | -1.3 | -6.4 | x | x | -5.2
N#C/C(=C/c1cccn1-c1cccc(C(=O)O)c1)c1ccc(Cl)cc1 | 84.1* | -2.4 | -128.5 | x | 5.9
CNC[C@H]1Oc2ncc(C#Cc3ccccc3F)cc2C(=O)N([C@@H](C)CO)C[C@H]1C | -0.3 | 11.3 | x | x | -2.2
COc1ccc(S(=O)(=O)N2C[C@@H](O)COC[C@@H]3O[C@@H](CC(=O)NCc4ccc(Cl)c(Cl)c4)CC[C@H]32)cc1 | 1.0 | -2.2 | x | x | 15.3*
CC1CC2C(C(O)CC3(C)C2CCC3(O)C(=O)CO)C2(C)C=CC(=O)C=C12 (stereo unspecified) | 1.6 | -9.5 | -2.5 | -3.8 | 34.7*
